An excerpt weighted towards active compounds, which were near 4.3% of everything screened.
BoNT-A LC inh2: inhibitors of Botulinum neurotoxin A light chain protease; multiplex microsphere protease substrate cleavage, flow cytometry; inhibition, % at 10 µM; actives 0.17% (n = 360,000); AID 588499; also: plate controls were buffer without enzyme for full effect and enzyme alone for no effect
MazEF act: MazEF (E. coli) toxin RNase activation; P0AE70; FAM/BHQ RNA-DNA oligo cleavage fluorescence, 5 h; activation, % at 20 µM; actives 0.32% (n = 350,000); in the data active = activation above about 50%
Target sequence (P0AE70 whole entry, looked up): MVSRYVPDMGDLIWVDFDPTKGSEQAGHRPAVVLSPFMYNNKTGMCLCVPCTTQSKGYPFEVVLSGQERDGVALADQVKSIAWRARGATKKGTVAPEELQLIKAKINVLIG
Anthrax LF inh2: inhibitors of Bacillus anthracis lethal factor protease; actives 0.12% (n = 360,000); inhibition, % at 10 µM; multiplex microsphere protease cleavage assay, LF; AID 588501; also: plate controls were buffer without enzyme for full effect and enzyme alone for no effect
Autofluor counter: flagged as autofluorescent in microsphere protease counterscreen. AID 624483. compound autofluorescence counterscreen, microsphere flow cytometry; active compounds read high. fluorescence intensity (test concentration not listed). actives 3.1% (n = 360,000); in the data active = fluorescence intensity above about 16000; inconclusive = no clear call, values can overlap the other calls
PfHsp40 rescue: rescue of PfHsp40-mediated yeast toxicity; growth rescue, % at 12.5 µM; actives 0.68% (n = 340,000); S. cerevisiae expressing PfHsp40, growth rescue, ATP luminescence; in the data active = growth rescue above about 28%, passing the limit was not always enough; inconclusive = no clear call, values can overlap the other calls;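 also: yeast W303a lacking pdr1 and pdr3 grown in galactose medium; growth measured after three days at 30 °C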
BoNT F protease: inhibitors of Botulinum neurotoxin F light chain protease; Multiplex microsphere protease cleavage assay, flow cytometry; inhibition, % at 10 µM; actives 0.22% (n = 360,000); in the data active = inhibition above about 35%, passing the limit was not always enough; inconclusive = no clear call, values can overlap the other calls; also: plate controls were buffer without enzyme for full effect and enzyme alone for no effect
* = called active by the depositor. Rule as the data show it, unless noted: active = inhibition above about 30%; inconclusive = no clear call, values can overlap the other calls; inactive = below that.

CSc1ccc(S(=O)(=O)NCc2ccc(C)cc2)cc1 was read as BoNT-A LC inh2 -1, MazEF act -1, Anthrax LF inh2 0, Autofluor counter 23510*, PfHsp40 rescue 4 and BoNT F protease -1.
Screening CCC(CC)COC(=O)C(C#N)c1nc2ccccc2nc1N1CCN(CC)CC1 (stereo unspecified) returned BoNT-A LC inh2 7, MazEF act -7, Anthrax LF inh2 10, Autofluor counter 21646*, PfHsp40 rescue -1 and BoNT F protease 3.
Cc1cc(C)c(S(=O)(=O)Nc2cccc(C(=O)O)c2)cc1S(=O)(=O)Nc1cccc(C(=O)O)c1 was read as BoNT-A LC inh2 0, MazEF act 16, Anthrax LF inh2 -2, Autofluor counter 5351, PfHsp40 rescue 4 and BoNT F protease -4.
COc1cc(CN2CCC(C(=O)N3CCN(c4ccccc4F)CC3)CC2)ccc1O was read as BoNT-A LC inh2 0, MazEF act 6, Anthrax LF inh2 -2, Autofluor counter 23648*, PfHsp40 rescue -1 and BoNT F protease 2.
For CC(=O)N1CCOc2ccc(S(=O)(=O)NCc3ccc(F)cc3)cc21 the results were BoNT-A LC inh2 -2, MazEF act 5, Anthrax LF inh2 -2, Autofluor counter 6346, PfHsp40 rescue 0 and BoNT F protease 4.
O=c1[nH]nnc2c1cnn2-c1ccccc1 was read as BoNT-A LC inh2 0, MazEF act 6, Anthrax LF inh2 -5, Autofluor counter 4466, PfHsp40 rescue -1 and BoNT F protease -2.
Screening CCn1c(CNC(=O)c2ccco2)nnc1SCC(=O)Nc1ccccc1Cl returned BoNT-A LC inh2 1, MazEF act 12, Anthrax LF inh2 0, Autofluor counter 4983, PfHsp40 rescue -1 and BoNT F protease 6.
Screening COC(=O)c1sc2ncccc2c1OCc1ccc(Cl)cc1 returned BoNT-A LC inh2 -2, MazEF act 3, Anthrax LF inh2 inconclusive, Autofluor counter inconclusive, PfHsp40 rescue -1 and BoNT F protease -6.
`CCc1nnc(NC(=O)CSc2ncnc3scc(-c4ccc(C)cc4)c23)s1` gave BoNT-A LC inh2 1, MazEF act 86*, Anthrax LF inh2 -2, Autofluor counter 5072, PfHsp40 rescue 0 and BoNT F protease -3.
For Cc1ccc(Cn2c(=S)[nH]c3ccc(N4CCOCC4)cc3c2=O)o1 the results were BoNT-A LC inh2 0, MazEF act 1, Anthrax LF inh2 0, Autofluor counter 5817, PfHsp40 rescue 0 and BoNT F protease -6.
`Cc1noc(NS(=O)(=O)c2ccc(NC(=O)COc3ccccc3)cc2)c1C` gave BoNT-A LC inh2 3, MazEF act -22, Anthrax LF inh2 -1, Autofluor counter 22340*, PfHsp40 rescue -1 and BoNT F protease 2.
For COc1ccc(C(C)C)cc1S(=O)(=O)Nc1ccc(Cl)cn1 the results were BoNT-A LC inh2 inconclusive, MazEF act -8, Anthrax LF inh2 -2, Autofluor counter 22386*, PfHsp40 rescue 1 and BoNT F protease -3.
`CC(C)=CCc1c(O)ccc2c1OC(c1ccc(O)c(O)c1)CC2=O` (stereo unspecified) gave BoNT-A LC inh2 -2, MazEF act 86*, Anthrax LF inh2 -3, Autofluor counter 6073, PfHsp40 rescue 2 and BoNT F protease -12.
For COc1ccc2c(CC(=O)Nc3ccc4nc(N5CCOCC5)sc4c3)coc2c1 the results were BoNT-A LC inh2 1, MazEF act 6, Anthrax LF inh2 -6, Autofluor counter 3393 and BoNT F protease -4.
Screening O=c1[nH]c(CSc2nnc(-c3ccncc3)n2Cc2ccco2)nc2ccccc12 returned BoNT-A LC inh2 inconclusive, MazEF act 1, Anthrax LF inh2 -1, Autofluor counter 22482*, PfHsp40 rescue 0 and BoNT F protease -4.
`O=C(CSc1cc(Cl)ccc1Cl)NCC1CCCO1` (stereo unspecified) gave BoNT-A LC inh2 1, MazEF act -2, Anthrax LF inh2 -1, Autofluor counter 22708*, PfHsp40 rescue 0 and BoNT F protease 0.
CC(=O)Nc1ccc(NC(=O)CSc2nnc(NC(=O)C3CC(=O)N(c4ccc(F)cc4)C3)s2)cc1 (stereo unspecified) was read as BoNT-A LC inh2 -1, MazEF act -3, Anthrax LF inh2 -1, Autofluor counter 5600, PfHsp40 rescue 0 and BoNT F protease -1.
Screening Cc1cc(C)c2nc(-c3ccccc3)ccc2c1 returned BoNT-A LC inh2 -1, Anthrax LF inh2 -3, Autofluor counter 6087 and BoNT F protease -1.
